The supplement of paper PMC12067926

Experiments:
Assay in all cases: relative growth (AUC of 72 h growth curve relative to DMSO control, dAUC) (ratio); higher = more growth (less inhibition), active = hit call of the paper
Details in all cases: 20 µM;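 active = growth AUC significantly below the DMSO wells by Dunnett test; inactive = the rest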
[1] = system: Aeromonas 1 (Aeromonas sp. AE235)
Procedure, shortened: (§1)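 Each chemical was tested at 20 µM (1% DMSO) in 96-well plates seeded with a 1:100 dilution of cultures grown to carrying capacity in Luria–Bertani medium. These were isolates from Icelandic stream sediments and Silwood Park soil, as well as whole sediment communities. A plate reader took A600 readings hourly over 72 h, and three biological replicates were averaged. Relative growth (dAUC) is the spline-integrated area under the growth curve relative to the mean of the DMSO controls.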

[2] = system: Aeromonas 2 (Aeromonas sobria)
Procedure, shortened: as §1

[3] = system: Aeromonas 3 (Aeromonas popoffii)
Procedure, shortened: as §1

[4] = system: Argrobacterium 1 (Agrobacterium sp.)
Procedure, shortened: as §1

[5] = system: Arthrobacter 1 (Arthrobacter humicola)
Procedure, shortened: as §1

[6] = system: Arthrobacter 2 (Arthrobacter humicola)
Procedure, shortened: as §1

[7] = system: Arthrobacter 3 (Arthrobacter sp.)
Procedure, shortened: as §1

Community 10 = system: Community 10
Procedure, shortened: as §1

Community 4 = system: Community 4
Procedure, shortened: as §1

Community 6 = system: Community 6
Procedure, shortened: as §1

Community 7 = system: Community 7
Procedure, shortened: as §1

Community 8 = system: Community 8
Procedure, shortened: as §1

Community 9 = system: Community 9
Procedure, shortened: as §1

[8] = system: Flavobacterium 1 (Flavobacterium glaciei)
Procedure, shortened: as §1

[9] = system: Flavobacterium 2 (Flavobacterium succinicans)
Procedure, shortened: as §1

[10] = system: Hymenobacter 1 (Hymenobacter glaciei)
Procedure, shortened: as §1

[11] = system: Microbacterium 1 (Microbacterium arborescens)
Procedure, shortened: as §1

[12] = system: Neobacillus 1 (Neobacillus soli)
Procedure, shortened: as §1

[13] = system: Oryzobacter 1 (Oryzobacter terrae)
Procedure, shortened: as §1

[14] = system: Paenibacillus 1 (Paenibacillus castaneae)
Procedure, shortened: as §1

SMILES	relative growth [1]	relative growth [2]	relative growth [3]	relative growth [4]	relative growth [5]	relative growth [6]	relative growth [7]	relative growth (Community 10)	relative growth (Community 4)	relative growth (Community 6)	relative growth (Community 7)	relative growth (Community 8)	relative growth (Community 9)	relative growth [8]	relative growth [9]	relative growth [10]	relative growth [11]	relative growth [12]	relative growth [13]	relative growth [14]
CNC(=O)c1cc(C#N)cc(C)c1NC(=O)c1cc(Br)nn1-c1ncccc1Cl	0.986 (inactive)	0.95 (inactive)	1.01 (inactive)	1.03 (inactive)	1 (inactive)	0.967 (inactive)	0.99 (inactive)	0.859 (inactive)	0.903 (inactive)	0.946 (inactive)	1.05 (inactive)	0.986 (inactive)	1.02 (inactive)	1.02 (inactive)	0.975 (inactive)	0.978 (inactive)	0.993 (inactive)	0.957 (inactive)	1.06 (inactive)	0.915 (inactive)
O=C1C2CC=CCC2C(=O)N1SC(Cl)(Cl)Cl (centres undefined)	0.905 (inactive)	1.01 (inactive)	0.983 (inactive)	0.74 (active)	0.95 (inactive)	0.769 (inactive)	0.919 (inactive)	0.58 (inactive)	0.671 (inactive)	0.614 (active)	0.95 (inactive)	0.794 (inactive)	0.473 (active)	0.948 (inactive)	0.9 (inactive)	0.968 (inactive)	1 (inactive)	0.917 (inactive)	0.991 (inactive)	1.06 (inactive)
Nc1c(Cl)c(F)nc(OCC(=O)O)c1Cl	0.974 (inactive)	1 (inactive)	0.991 (inactive)	1.03 (inactive)	1.1 (inactive)	1.02 (inactive)	0.991 (inactive)	0.976 (inactive)	1.07 (inactive)	1.01 (inactive)	1.01 (inactive)	1.04 (inactive)	1.03 (inactive)	1.07 (inactive)	0.993 (inactive)	1.03 (inactive)	1.02 (inactive)	1.04 (inactive)	1.01 (inactive)	1.03 (inactive)
CC(C)N(C)S(=O)(=O)NC(=O)c1cc(-n2c(=O)cc(C(F)(F)F)n(C)c2=O)c(F)cc1Cl	0.995 (inactive)	1.02 (inactive)	1.01 (inactive)	1.03 (inactive)	1.1 (inactive)	1.01 (inactive)	1.07 (inactive)	0.909 (inactive)	1.13 (inactive)	1.03 (inactive)	1.06 (inactive)	1.08 (inactive)	1.14 (inactive)	1 (inactive)	0.978 (inactive)	1.04 (inactive)	1 (inactive)	0.98 (inactive)	1.02 (inactive)	0.99 (inactive)
CCOP(=S)(OCC)Oc1nc(Cl)c(Cl)cc1Cl	1.05 (inactive)	1 (inactive)	1.06 (inactive)	0.979 (inactive)	1.04 (inactive)	0.994 (inactive)	1.08 (inactive)	0.928 (inactive)	0.974 (inactive)	0.953 (inactive)	0.998 (inactive)	1.02 (inactive)	1.06 (inactive)	1.05 (inactive)	0.996 (inactive)	1.07 (inactive)	0.991 (inactive)	1.07 (inactive)	1.04 (inactive)	1.04 (inactive)
CCC(=O)Nc1ccc(Cl)c(Cl)c1	0.948 (inactive)	0.953 (inactive)	0.955 (inactive)	0.923 (inactive)	1.12 (inactive)	1 (inactive)	1.02 (inactive)	0.919 (inactive)	1.07 (inactive)	1.01 (inactive)	0.951 (inactive)	1.06 (inactive)	1.03 (inactive)	1.02 (inactive)	0.965 (inactive)	0.981 (inactive)	1.02 (inactive)	0.962 (inactive)	1.02 (inactive)	0.968 (inactive)
CO/C=C(/C(=O)OC)c1ccccc1COc1cccc(C(F)(F)F)n1	0.992 (inactive)	0.905 (inactive)	0.97 (inactive)	1.06 (inactive)	0.923 (inactive)	0.886 (inactive)	1.02 (inactive)	0.887 (inactive)	0.935 (inactive)	0.929 (inactive)	1.04 (inactive)	1 (inactive)	0.987 (inactive)	0.911 (inactive)	0.962 (inactive)	1.06 (inactive)	0.997 (inactive)	1.01 (inactive)	0.944 (inactive)	1.01 (inactive)
CCCCc1c(C)nc(NCC)nc1OS(=O)(=O)N(C)C	0.942 (inactive)	0.942 (inactive)	1.04 (inactive)	1.03 (inactive)	0.911 (inactive)	0.863 (inactive)	0.926 (inactive)	–	0.948 (inactive)	0.944 (inactive)	1.04 (inactive)	1.05 (inactive)	0.969 (inactive)	0.978 (inactive)	0.904 (inactive)	1.06 (inactive)	1.02 (inactive)	0.963 (inactive)	1.09 (inactive)	0.906 (inactive)
COc1ccc(-c2ccccc2)cc1NNC(=O)OC(C)C	0.954 (inactive)	0.947 (inactive)	1.02 (inactive)	0.937 (inactive)	0.913 (inactive)	0.87 (inactive)	0.932 (inactive)	0.782 (inactive)	0.882 (inactive)	0.886 (inactive)	0.932 (inactive)	0.986 (inactive)	0.868 (inactive)	0.888 (inactive)	0.898 (inactive)	0.987 (inactive)	1.06 (inactive)	0.89 (inactive)	1.02 (inactive)	0.873 (inactive)
COc1cccc(C(=O)NN(C(=O)c2cc(C)cc(C)c2)C(C)(C)C)c1C	0.951 (inactive)	0.969 (inactive)	0.979 (inactive)	0.982 (inactive)	0.98 (inactive)	0.884 (inactive)	1.02 (inactive)	0.786 (inactive)	0.822 (inactive)	0.89 (inactive)	1.12 (inactive)	1.03 (inactive)	0.893 (inactive)	0.818 (inactive)	0.92 (inactive)	0.923 (inactive)	0.977 (inactive)	0.914 (inactive)	1.06 (inactive)	0.926 (inactive)
COC(=O)NC(=S)Nc1ccccc1NC(=S)NC(=O)OC	0.978 (inactive)	0.978 (inactive)	0.998 (inactive)	1.02 (inactive)	0.923 (inactive)	0.973 (inactive)	1.07 (inactive)	0.99 (inactive)	0.943 (inactive)	0.97 (inactive)	1.03 (inactive)	0.993 (inactive)	1.05 (inactive)	1.08 (inactive)	0.993 (inactive)	0.952 (inactive)	1 (inactive)	1.01 (inactive)	0.947 (inactive)	0.934 (inactive)
COC(=O)c1ccccc1S(=O)(=O)NC(=O)Nc1nc(C)nc(OC)n1	1.02 (inactive)	1.01 (inactive)	1.07 (inactive)	0.964 (inactive)	1.16 (inactive)	1.14 (inactive)	1.01 (inactive)	1.23 (inactive)	1.16 (inactive)	1.12 (inactive)	0.941 (inactive)	1.1 (inactive)	1.1 (inactive)	1.09 (inactive)	1.08 (inactive)	1.14 (inactive)	1.01 (inactive)	1.11 (inactive)	0.997 (inactive)	1.16 (inactive)
CCc1cc(C)cc(CC)c1-c1c(OC(=O)C(C)(C)C)n2n(c1=O)CCOCC2	0.987 (inactive)	0.978 (inactive)	1.02 (inactive)	0.957 (inactive)	1.01 (inactive)	0.873 (inactive)	0.917 (inactive)	0.925 (inactive)	0.852 (inactive)	0.906 (inactive)	1.05 (inactive)	0.968 (inactive)	0.884 (inactive)	1.02 (inactive)	0.943 (inactive)	0.947 (inactive)	1.03 (inactive)	0.861 (inactive)	1.01 (inactive)	0.956 (inactive)
Cc1cc(C(F)(C(F)(F)F)C(F)(F)F)ccc1NC(=O)c1cccc(I)c1C(=O)NC(C)(C)CS(C)(=O)=O	0.939 (inactive)	0.974 (inactive)	1.41	0.695 (active)	0.792 (inactive)	1.02 (inactive)	0.822 (inactive)	1.21 (inactive)	0.805 (inactive)	0.894 (inactive)	1.15 (inactive)	1.07 (inactive)	0.75 (inactive)	0.818 (inactive)	1.2 (inactive)	0.857 (inactive)	0.925 (inactive)	1.09 (inactive)	0.97 (inactive)	1.02 (inactive)
N#C/N=C1\SCCN1Cc1ccc(Cl)nc1	0.998 (inactive)	1 (inactive)	1 (inactive)	0.984 (inactive)	1.1 (inactive)	1.11 (inactive)	1.06 (inactive)	1.02 (inactive)	1.04 (inactive)	1.05 (inactive)	0.846 (inactive)	1.07 (inactive)	1.09 (inactive)	1.1 (inactive)	1.04 (inactive)	1.21 (inactive)	1.03 (inactive)	1.07 (inactive)	1.02 (inactive)	1.05 (inactive)
CC(C)(C)c1ccc(CSc2cnn(C(C)(C)C)c(=O)c2Cl)cc1	1.02 (inactive)	0.975 (inactive)	1.03 (inactive)	1.01 (inactive)	1.02 (inactive)	0.875 (inactive)	0.98 (inactive)	0.941 (inactive)	1.01 (inactive)	1.04 (inactive)	1.12 (inactive)	1.03 (inactive)	0.994 (inactive)	0.923 (inactive)	1 (inactive)	1.01 (inactive)	1.08 (inactive)	0.915 (inactive)	1.04 (inactive)	0.971 (inactive)
